SMILES strings stand for the structures. Values joined by “and” are separate entries in the source; they are usually repeats but may differ in a detail not shown here. Identical values can stand only once. Some compounds were tested as several samples or in several runs, with calls that do not always agree. Active and inactive are the calls of the source. Rule for the calls: active = hit-call score of the fitted dose curve at least 0.9, where 1 is the maximum; inactive = score below 0.9.

This passage reports outcome and AC50 results from PubChem BioAssay (EPA / NIEHS).

Assay [1] addresses CCAAT/enhancer-binding protein beta (Homo sapiens) (UniProt P17676). Put plainly: ATG_C_EBP_CIS: Attagene CIS-FACTORIAL HepG2 Assay for human CCAAT/Enhancer Binding Protein (C/EBP) beta (AID 2282927). Conditions: HepG2 Attagene cis-factorial transcription factor reporter; actives raise or lower the signal. In outline:
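Endogenous transcription factor activity in human liver HepG2 cells is inferred from induction of a CEBPB-linked reporter mRNA. Exposure lasts 24 h; activity is fitted in both directions relative to DMSO.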

Assay [2] is described as follows: ATG_CMV_CIS: Attagene CIS-FACTORIAL HepG2 Assay for human CMV (Internal Marker) (AID 2282928).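 Note: endpoint acts as a background internal control marker rather than a target.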 Conditions: HepG2 CMV promoter reporter, transcription factor profiling; actives raise or lower the signal. In outline:
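Fluorescence intensity of RT-PCR-derived reporter fragments, resolved by capillary electrophoresis, gives the signal. HepG2 liver cells bearing transfected cis-element reporters were treated 24 h; activity in either direction was fit relative to DMSO-treated controls.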

The nature of assay [3]: ATG_DR4_LXR_CIS: Attagene CIS-FACTORIAL HepG2 Assay for human Liver X Receptor (LXR), DR4 submotif (AID 2282929). As to conditions: HepG2 Attagene DR4 cis-reporter, mRNA transcription; actives raise or lower the signal. In outline:
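HepG2 cells were transiently transfected with multiple cis-regulated reporter units and dosed for 24 hours. The DR4 reporter mRNA was quantified by RT-PCR, 6-FAM labelling and capillary electrophoresis. Bidirectional fits used DMSO as baseline.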

Assay [4] has as its target Aryl hydrocarbon receptor (Homo sapiens) (UniProt P35869). Put plainly: ATG_Ahr_CIS: Attagene CIS-FACTORIAL HepG2 Assay for human Aryl Hydrocarbon Receptor (Ahr) (AID 2282930). Conditions: HepG2 AhR cis-factorial reporter transcription; actives raise or lower the signal. In outline:
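Transient MRTU transfection of HepG2 → 24 h compound exposure → total RNA, oligo(dT) RT → PCR, 6-FAM extension, HpaI cut → CE fluorescence. DMSO = baseline; bidirectional curve fit.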

A short description of assay [5]: ATG_AP_1_CIS: Attagene CIS-FACTORIAL HepG2 Assay for human Activator Protein 1 (AP-1) (AID 2282931). As to conditions: HepG2 Attagene cis-factorial AP-1 reporter mRNA; actives raise or lower the signal. In outline:
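HepG2 cells transiently transfected with cis-element-driven reporter transcription units, dosed for 24 hours. Reporter mRNA measured by RT-PCR, 6-FAM labelling, HpaI digestion and capillary electrophoresis. Bidirectional fitting against DMSO baseline.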

The nature of assay [6]: ATG_AP_2_CIS: Attagene CIS-FACTORIAL HepG2 Assay for human Activator Protein 2 (AP-2) (AID 2282932). As to conditions: HepG2 AP-2 cis-reporter, Attagene transcription factor profiling; actives raise or lower the signal. In outline:
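Endogenous transcription factor activity is reported through transfected multiplex reporter constructs in HepG2, after 24 h of compound exposure. Transcripts were quantified by RT-PCR and capillary electrophoresis of fluorescent fragments. Bidirectional fit against DMSO.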

Assay [7] deals with Retinoic acid receptor alpha (Homo sapiens) (UniProt P10276). The experiment in a line: ATG_DR5_RAR_CIS: Attagene CIS-FACTORIAL HepG2 Assay for human Retinoic Acid Receptor Alpha (RARE), DR5 submotif (AID 2282934). Conditions: HepG2 Attagene cis-factorial RARE DR5 reporter, mRNA; actives raise or lower the signal. In outline:
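Transient MRTU transfection of HepG2; 24 h compound treatment; TriZol RNA, oligo(dT) RT, PCR, FAM labelling, capillary electrophoresis. Bidirectional fit vs DMSO. Endogenous TF activity at DR5 RARE.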

For assay [8], the target named is Transcription factor E2F1 (Homo sapiens) (UniProt Q01094). Put plainly: ATG_E2F_CIS: Attagene CIS-FACTORIAL HepG2 Assay for human E2F Transcription Factor 1 (AID 2282935). Conditions: HepG2 Attagene cis-reporter, E2F reporter RNA transcripts; actives raise or lower the signal. In outline:
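Gain or loss of reporter transcript, fitted against DMSO, reflects E2F1-driven transcription. Transiently transfected HepG2 dosed 24 h before RNA isolation. Quantified by fluorescent RT-PCR products separated by capillary electrophoresis.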

A short description of assay [9]: ATG_BRE_CIS: Attagene CIS-FACTORIAL HepG2 Assay for human Bone Morphogenetic Protein (BMP) Response Element (BRE) (AID 2282933). As to conditions: HepG2 BMP response element reporter, Attagene transcription factor profiling; actives raise or lower the signal. In outline: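 Fluorescence-labelled reporter cDNA fragments, separated by capillary electrophoresis, gave the signal for this component of a 52-readout multiplex. HepG2 cells were transfected, exposed to chemicals for 24 h, and compared with DMSO using bidirectional fitting.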

Chain of CCAAT/enhancer-binding protein beta (Homo sapiens) (P17676 whole entry, looked up): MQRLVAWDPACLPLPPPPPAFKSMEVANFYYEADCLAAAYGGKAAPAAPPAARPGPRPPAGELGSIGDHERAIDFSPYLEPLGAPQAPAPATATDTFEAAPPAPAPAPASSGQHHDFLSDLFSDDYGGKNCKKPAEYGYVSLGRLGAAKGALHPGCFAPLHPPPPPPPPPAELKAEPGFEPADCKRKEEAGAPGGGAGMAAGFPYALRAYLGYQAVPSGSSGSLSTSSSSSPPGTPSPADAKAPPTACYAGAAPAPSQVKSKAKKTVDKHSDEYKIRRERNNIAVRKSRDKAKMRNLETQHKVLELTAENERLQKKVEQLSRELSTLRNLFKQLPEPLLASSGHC
Chain of Transcription factor E2F1 (Homo sapiens) (Q01094 whole entry, looked up): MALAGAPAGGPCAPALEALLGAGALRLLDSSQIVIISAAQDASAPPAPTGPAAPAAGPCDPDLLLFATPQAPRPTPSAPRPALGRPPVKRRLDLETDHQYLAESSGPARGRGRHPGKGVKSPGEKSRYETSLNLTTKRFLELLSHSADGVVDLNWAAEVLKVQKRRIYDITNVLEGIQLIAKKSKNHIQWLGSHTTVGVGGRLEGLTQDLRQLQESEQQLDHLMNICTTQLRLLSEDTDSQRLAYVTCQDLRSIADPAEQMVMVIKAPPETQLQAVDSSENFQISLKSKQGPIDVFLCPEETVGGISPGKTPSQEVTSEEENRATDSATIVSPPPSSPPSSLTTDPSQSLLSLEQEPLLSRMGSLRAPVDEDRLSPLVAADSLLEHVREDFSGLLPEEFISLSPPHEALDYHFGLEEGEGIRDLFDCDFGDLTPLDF
Chain of Retinoic acid receptor alpha (Homo sapiens) (P10276 whole entry, looked up): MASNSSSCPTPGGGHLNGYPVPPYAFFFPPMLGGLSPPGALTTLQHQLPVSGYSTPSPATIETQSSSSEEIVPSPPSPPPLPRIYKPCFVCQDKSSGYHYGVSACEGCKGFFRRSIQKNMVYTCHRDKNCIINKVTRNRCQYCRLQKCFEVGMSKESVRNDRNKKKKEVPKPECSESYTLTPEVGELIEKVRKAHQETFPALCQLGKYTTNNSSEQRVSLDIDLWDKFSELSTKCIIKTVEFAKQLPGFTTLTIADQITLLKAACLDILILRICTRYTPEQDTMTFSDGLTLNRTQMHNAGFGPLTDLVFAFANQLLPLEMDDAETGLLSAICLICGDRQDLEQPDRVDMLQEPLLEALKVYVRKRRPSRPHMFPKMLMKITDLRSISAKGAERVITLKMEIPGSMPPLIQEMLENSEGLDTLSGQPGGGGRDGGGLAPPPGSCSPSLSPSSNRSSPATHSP
Chain of Aryl hydrocarbon receptor (Homo sapiens) (P35869 whole entry, looked up): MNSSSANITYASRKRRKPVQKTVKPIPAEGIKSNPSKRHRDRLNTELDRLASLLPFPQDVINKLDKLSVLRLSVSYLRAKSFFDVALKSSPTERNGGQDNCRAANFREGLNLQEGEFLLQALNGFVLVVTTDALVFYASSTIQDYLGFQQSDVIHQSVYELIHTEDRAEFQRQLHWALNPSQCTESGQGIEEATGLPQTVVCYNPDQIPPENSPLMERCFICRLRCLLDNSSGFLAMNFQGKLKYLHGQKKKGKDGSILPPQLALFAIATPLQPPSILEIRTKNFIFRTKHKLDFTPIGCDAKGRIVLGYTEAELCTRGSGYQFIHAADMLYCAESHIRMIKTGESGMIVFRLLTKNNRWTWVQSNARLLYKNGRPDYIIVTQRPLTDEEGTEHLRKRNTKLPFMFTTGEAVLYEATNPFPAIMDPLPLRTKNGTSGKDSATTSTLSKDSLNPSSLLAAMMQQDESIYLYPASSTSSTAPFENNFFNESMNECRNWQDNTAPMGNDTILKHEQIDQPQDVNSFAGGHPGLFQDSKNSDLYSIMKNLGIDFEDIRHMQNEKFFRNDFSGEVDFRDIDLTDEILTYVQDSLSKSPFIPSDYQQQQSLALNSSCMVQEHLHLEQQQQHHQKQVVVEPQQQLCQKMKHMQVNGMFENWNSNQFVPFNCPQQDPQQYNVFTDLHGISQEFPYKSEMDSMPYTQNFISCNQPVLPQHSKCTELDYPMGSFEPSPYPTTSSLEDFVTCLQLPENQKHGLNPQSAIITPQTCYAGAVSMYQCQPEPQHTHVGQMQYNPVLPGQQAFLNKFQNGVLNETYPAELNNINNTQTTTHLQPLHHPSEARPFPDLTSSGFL

One may read the AC50 as the concentration at which the activity in the assay is half-maximal. As for `O=C(O)C(F)(F)C(F)(F)C(F)(F)C(F)(F)C(F)(F)C(F)(F)C(F)(F)C(F)(F)C(F)(F)F`, the outcome in assay [1], in [2], in [4], in assay [5], in [6] and in [7] was inactive. Besides, the result in assay [8] was inactive. In addition, the AC50 in assay [2] was 86.6 µM (active); in [3], 27.3 µM (active) and 23.9 µM (active) and 13.3 µM (active); in assay [4] it was 69.7 µM (active); in assay [5], 59 µM (active) and 12.1 µM (active); in assay [6], 46.5 µM (active).
On to `CCCCCCCCCC[N+](C)(C)CCCCCCCCCC`, for which the result in [1], in assay [4], in assay [9], in assay [7] and in [8] was inactive. The results for the AC50 in [2], in [5] and in assay [6] were 179 µM (active), 192 µM (active) and 100 µM (active), respectively.
For the compound `Cc1cc(-c2ccc(N)c(C)c2)ccc1N`, the outcome in assay [1], in assay [2], in assay [5], in [6], in assay [7] and in assay [8] was inactive. The AC50 in assay [2] is 60.2 µM (active).
Turning to `Cc1ccccc1[N+](=O)[O-]`, the result in assay [1], in [2], in assay [3], in [4], in assay [5] and in assay [6] was inactive. Also, the call in assay [9], in [7] and in [8] was inactive.
For the compound `C=CC(N)=O`, the outcome in [1], in assay [2], in [4], in assay [5], in assay [6] and in assay [7] was inactive. Besides, the compound was classed as inactive in assay [8]. Besides, in [3], the AC50 is 47.6 µM (active).
Take `Nn1cnnc1`: the result in [1], in [2], in assay [4], in assay [5], in assay [6] and in [9] was inactive. Further, the call in assay [7] and in assay [8] was inactive.
Take `Cc1cccc([N+](=O)[O-])c1`: the result in [1], in assay [2], in [3], in [4], in assay [5] and in [6] was inactive. For the same compound, the result in assay [9], in assay [7] and in [8] was inactive.
For the compound `CC#Cc1cc(C)nc(Nc2ccccc2)n1`, the result in [1], in assay [2], in assay [5], in assay [6], in assay [7] and in assay [8] was inactive. The concentration at half-maximal activity (AC50) in assay [4] was 23 µM (active).
With `CCC(C)(c1ccc(O)cc1)c1ccc(O)cc1`, the outcome in assay [1], in assay [2], in assay [4], in assay [5], in assay [6] and in assay [9] was inactive. In addition, the call in assay [8] was inactive. Besides, the AC50 in assay [2] was 56.5 µM (active) and 56.1 µM (active) and 23.2 µM (active); in assay [4] it was 58.9 µM (active); in [5] it was 59.3 µM (active) and 33.4 µM (active) and 15.6 µM (active).
Regarding `Oc1ccc(C(c2ccc(O)cc2)(C(F)(F)F)C(F)(F)F)cc1`, the result in assay [1], in assay [2], in [4], in assay [6] and in assay [8] was inactive. In addition, the AC50 in assay [2] is 7.18 µM (active) and 8.05 µM (active); in [4], 11.1 µM (active) and 5.94 µM (active) and 13.3 µM (active); in assay [5], 11.1 µM (active) [middle of 4 runs].
Turning to `CC(C)C(=O)OCC(C)(C)C(OC(=O)C(C)C)C(C)C` (centres undefined), the result in assay [1], in [2], in assay [3], in [5], in assay [6] and in [9] was inactive. Besides, the call in assay [7] and in assay [8] was inactive. Besides, in assay [4], the AC50 is 69 µM (active).
Regarding `O=C(N[C@H]1CN2CCC1CC2)c1cc2ccoc2cn1`, the result in assay [1], in assay [2], in assay [3], in assay [4], in assay [5] and in [6] was inactive. Further, the call in assay [9], in assay [7] and in assay [8] was inactive.
With `Oc1ccc(Cl)cc1Cl`, the result in [1], in [2], in assay [3], in [4], in assay [5] and in [6] was inactive. Further, the call in assay [9], in assay [7] and in assay [8] was inactive.
Regarding `Cc1ccccc1O`, the outcome in [1], in assay [2], in assay [3], in [4], in assay [6] and in assay [9] was inactive. The compound was called inactive in assay [7] and in assay [8]. Further, the AC50 in [5] is 140 µM (active).
For the compound `COS(=O)(=O)OC`, the outcome in assay [1], in [2], in assay [3], in assay [4], in assay [5] and in assay [6] was inactive. Also, the outcome in [9], in assay [7] and in assay [8] was inactive.
As for `CC1=C2C[C@H]3[C@@H](CC=C4C[C@@H](O)CC[C@@]43C)[C@@H]2CC[C@]12O[C@@H]1C[C@H](C)CN[C@H]1[C@H]2C`, the concentration at half-maximal activity (AC50) in [1] is 13.9 µM (active); in assay [3], 13.3 µM (active). Also, the compound was classed as inactive in assay [2], in assay [4], in [5], in assay [6], in assay [7] and in [8].
